Test results published in the supplement of paper PMC10732440.
± gives the standard deviation of the averaged measurements.

The molecules below were run on Caenorhabditis elegans N2 infected with Nematocida parisii ERTm1 (assay: progeny production relative to DMSO uninfected control; higher = more progeny despite microsporidia infection (inhibition of infection with low host toxicity)). Details: infection time 6 days; 40 µM.
Experimental: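 Bleach-synchronised C. elegans N2 L1 larvae (100 per well) were grown in 96-well plates in K-medium with 5x E. coli OP50 and 15,000 N. parisii spores/uL, plus Pandemic Response Box compound at 100 uM or 40 uM (1% DMSO), for 6 days at 21 C with shaking. Worms were stained with Rose Bengal, scanned on a flatbed scanner and counted with WorMachine. Progeny production is given as % of the DMSO uninfected control (triplicate wells), so higher values mean the compound restores progeny despite infection.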

Structure (SMILES) | progeny production [%]
C[C@@]1(O)[C@H](O)[C@@H](CO)O[C@H]1n1ccc2c(N)ncnc21 | 7.31 ± 1.5
CN1C(=O)C(c2ccccc2)C(=O)N(c2ccccc2)c2cc(C(F)(F)F)ccc21 (centres undefined) | 3.86 ± 0.4
CC(C)Oc1cccc(NC(=O)c2ccccc2C(F)(F)F)c1 | 3.26 ± 1
COC(=O)Nc1nc2ccccc2[nH]1 | 9.55 ± 1.4
COc1ccccc1CN[C@H]1C2CCN(CC2)[C@H]1C(c1ccccc1)c1ccccc1 | 8.71 ± 4.8
CCN1CCN(Cc2nc3ccc([N+](=O)[O-])cc3c(=O)n2-c2ccccc2F)CC1 | 6.53 ± 2.2
Nc1c(C(=O)NCc2ccco2)c2nc3ccccc3nc2n1CCN1CCCCC1 | 6.14 ± 2.6
NC1(C(=O)O)CCP(=O)(O)CC1 (centres undefined) | 2.95 ± 1.1
O=C(NC12CC3CC(CC(C3)C1)C2)c1cc2ccccc2[nH]1 | 6.55 ± 3.2
CCCCc1ccc(C(=O)O)nc1 | 3.89 ± 0.63
COc1cc(C(C)(C)CCCC(C)C)cc(OC)c1OC | 5.3 ± 1.8
C[N+]1(C)CCCC(OC(=O)C(O)(c2ccccc2)c2ccccc2)C1 (centres undefined) | 12.7 ± 11

Same assay, conditions: infection time 6 days; 100 µM

Structure (SMILES) | progeny production [%]
C[C@@]1(O)[C@H](O)[C@@H](CO)O[C@H]1n1ccc2c(N)ncnc21 | 15.4 ± 2
CN1C(=O)C(c2ccccc2)C(=O)N(c2ccccc2)c2cc(C(F)(F)F)ccc21 (centres undefined) | 8.44 ± 2
CC(C)Oc1cccc(NC(=O)c2ccccc2C(F)(F)F)c1 | 18.9 ± 12
COC(=O)Nc1nc2ccccc2[nH]1 | 19.7 ± 17
COc1ccccc1CN[C@H]1C2CCN(CC2)[C@H]1C(c1ccccc1)c1ccccc1 | 16.1 ± 5.7
CCN1CCN(Cc2nc3ccc([N+](=O)[O-])cc3c(=O)n2-c2ccccc2F)CC1 | 16.4 ± 6.8
Nc1c(C(=O)NCc2ccco2)c2nc3ccccc3nc2n1CCN1CCCCC1 | 8.06 ± 4
NC1(C(=O)O)CCP(=O)(O)CC1 (centres undefined) | 16.6 ± 16
O=C(NC12CC3CC(CC(C3)C1)C2)c1cc2ccccc2[nH]1 | 5.96 ± 4
CCCCc1ccc(C(=O)O)nc1 | 18.3 ± 10
COc1cc(C(C)(C)CCCC(C)C)cc(OC)c1OC | 12.1 ± 4.9
C[N+]1(C)CCCC(OC(=O)C(O)(c2ccccc2)c2ccccc2)C1 (centres undefined) | 4.14 ± 1.8
